Measurements: paper PMC5540273 (PLoS ONE, 2017)

How the values were obtained:
Settings in all cases: concentration: 1 μM, replicates: in singlicate; n = 1
CSNK2A2 = test system: CSNK2A2
CTK = test system: T1, CTK
T1 construct: gene MATK

DAPK1 = test system: DAPK1
DAPK2 = test system: DAPK2
DAPK3 = test system: DAPK3
DCAMKL1 = test system: T2, DCAMKL1
T2 construct: gene DCLK1

DCAMKL2 = test system: T3, DCAMKL2
T3 construct: gene DCLK2

DCAMKL3 = test system: T4, DCAMKL3
T4 construct: gene DCLK3

DDR1 = test system: DDR1
DDR2 = test system: DDR2
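Note: KINOMEscan kinase panel screen.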

Structure (SMILES) | %Inh (CSNK2A2) | %Inh (CTK) | %Inh (DAPK1) | %Inh (DAPK2) | %Inh (DAPK3) | %Inh (DCAMKL1) | %Inh (DCAMKL2) | %Inh (DCAMKL3) | %Inh (DDR1) | %Inh (DDR2)
CCS(=O)(=O)c1ccc(OC)c(Nc2ncc(-c3ccc(F)cc3)o2)c1.Cl [GW591947] | 17% | 0% | 0% | 0% | 15% | 9% | 0% | 6% | 0% | 4%
COc1cc2ncn(-c3cc(OCc4ccc(S(C)(=O)=O)cc4)c(C(N)=O)s3)c2cc1OC [GW869979] | 0% | 15% | 0% | 0% | 9% | 1% | 19% | 0% | 20% | 2%
COC(=O)c1c(-c2ccccc2)c2cc(Br)ccc2c(=O)n1Cc1ccc(S(C)(=O)=O)cc1 | 42% | 35% | 0% | 11% | 7% | 24% | 0% | 0% | 29% | 17%
